The values that follow come from ChEMBL document CHEMBL1961873, “Compounds: GSK PKIS; Assays: Nanosyn kinase panel” (2012).

Assay [1] deals with RAC-alpha serine/threonine-protein kinase (Homo sapiens) (UniProt P31749). Particulars: at 0.1 µM.
For assay [2] the target is unchanged. Particulars: at 1 µM.
Assay [3] concerns the target RAC-beta serine/threonine-protein kinase (Homo sapiens) (UniProt P31751). Particulars: at 0.1 µM.
For assay [4] the target is unchanged. Particulars: at 1 µM.
Assay [5] addresses RAC-gamma serine/threonine-protein kinase (Homo sapiens) (UniProt Q9Y243). The settings on record: at 0.1 µM.
For assay [6] the target is unchanged. Particulars: at 1 µM.
For assay [7], the target named is G protein-coupled receptor kinase 6 (Homo sapiens) (UniProt P43250). Particulars: at 0.1 µM.
Chain of G protein-coupled receptor kinase 6 (Homo sapiens) (P43250 whole entry, looked up): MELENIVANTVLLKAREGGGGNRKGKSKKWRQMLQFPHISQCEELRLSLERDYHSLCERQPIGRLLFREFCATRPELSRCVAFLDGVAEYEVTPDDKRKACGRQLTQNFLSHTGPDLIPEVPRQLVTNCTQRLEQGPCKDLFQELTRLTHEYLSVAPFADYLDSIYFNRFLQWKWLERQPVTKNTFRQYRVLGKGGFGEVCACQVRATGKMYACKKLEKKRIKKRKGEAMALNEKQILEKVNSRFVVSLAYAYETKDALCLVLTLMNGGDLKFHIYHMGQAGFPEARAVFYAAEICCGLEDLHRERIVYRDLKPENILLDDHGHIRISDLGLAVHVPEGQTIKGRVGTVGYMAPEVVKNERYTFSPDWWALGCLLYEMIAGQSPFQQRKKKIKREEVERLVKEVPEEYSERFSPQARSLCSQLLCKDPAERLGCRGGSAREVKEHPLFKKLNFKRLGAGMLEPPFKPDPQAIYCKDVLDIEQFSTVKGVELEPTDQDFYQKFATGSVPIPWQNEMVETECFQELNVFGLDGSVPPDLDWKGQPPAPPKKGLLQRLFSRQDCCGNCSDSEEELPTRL
For assay [8] the target is unchanged. The settings on record: at 1 µM.
Assay [9] has as its target T1, Rhodopsin kinase GRK7 (Homo sapiens) (UniProt Q8WTQ7).
T1 sequence (whole entry): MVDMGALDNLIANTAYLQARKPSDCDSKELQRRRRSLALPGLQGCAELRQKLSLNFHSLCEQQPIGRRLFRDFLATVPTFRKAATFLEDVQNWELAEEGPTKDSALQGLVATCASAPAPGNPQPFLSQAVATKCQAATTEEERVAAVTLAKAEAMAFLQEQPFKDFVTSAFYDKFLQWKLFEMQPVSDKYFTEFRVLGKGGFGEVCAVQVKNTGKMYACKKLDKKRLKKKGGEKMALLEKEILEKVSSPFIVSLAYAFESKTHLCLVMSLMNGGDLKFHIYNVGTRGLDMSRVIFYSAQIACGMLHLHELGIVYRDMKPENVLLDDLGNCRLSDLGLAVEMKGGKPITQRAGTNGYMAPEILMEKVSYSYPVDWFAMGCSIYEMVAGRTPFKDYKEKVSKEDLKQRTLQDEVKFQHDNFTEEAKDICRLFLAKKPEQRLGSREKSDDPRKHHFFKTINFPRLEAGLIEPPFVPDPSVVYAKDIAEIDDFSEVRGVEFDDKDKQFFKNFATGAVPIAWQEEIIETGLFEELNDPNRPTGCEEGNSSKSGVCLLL
The settings on record: at 0.1 µM.

Assay [10] addresses T1, Rhodopsin kinase GRK7 (Homo sapiens). The settings on record: at 1 µM.

Chain of RAC-alpha serine/threonine-protein kinase (Homo sapiens) (P31749 whole entry): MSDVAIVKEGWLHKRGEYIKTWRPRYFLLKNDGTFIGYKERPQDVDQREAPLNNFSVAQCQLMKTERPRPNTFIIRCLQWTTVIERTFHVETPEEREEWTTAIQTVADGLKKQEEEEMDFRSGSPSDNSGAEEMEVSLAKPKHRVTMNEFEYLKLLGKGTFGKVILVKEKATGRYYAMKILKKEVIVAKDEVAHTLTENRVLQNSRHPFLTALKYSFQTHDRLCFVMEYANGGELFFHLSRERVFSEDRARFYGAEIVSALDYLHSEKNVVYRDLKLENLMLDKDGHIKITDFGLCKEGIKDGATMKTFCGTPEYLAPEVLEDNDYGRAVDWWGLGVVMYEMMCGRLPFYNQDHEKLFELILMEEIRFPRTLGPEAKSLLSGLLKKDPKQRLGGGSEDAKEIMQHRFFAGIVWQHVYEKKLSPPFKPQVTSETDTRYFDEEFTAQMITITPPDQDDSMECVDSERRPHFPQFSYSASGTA
Chain of RAC-beta serine/threonine-protein kinase (Homo sapiens) (P31751 whole entry): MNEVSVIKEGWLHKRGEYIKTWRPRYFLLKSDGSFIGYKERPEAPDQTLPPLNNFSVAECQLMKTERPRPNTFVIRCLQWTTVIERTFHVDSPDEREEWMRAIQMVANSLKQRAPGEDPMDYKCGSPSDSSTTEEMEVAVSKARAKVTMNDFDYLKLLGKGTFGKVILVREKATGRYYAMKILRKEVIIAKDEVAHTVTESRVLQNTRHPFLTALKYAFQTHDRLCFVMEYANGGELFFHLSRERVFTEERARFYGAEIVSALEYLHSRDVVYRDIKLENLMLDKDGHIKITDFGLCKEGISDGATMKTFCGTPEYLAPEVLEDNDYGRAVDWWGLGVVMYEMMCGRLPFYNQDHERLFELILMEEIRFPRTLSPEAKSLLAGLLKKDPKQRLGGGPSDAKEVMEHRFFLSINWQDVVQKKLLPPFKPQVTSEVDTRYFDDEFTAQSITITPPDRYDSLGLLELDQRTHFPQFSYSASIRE
Chain of RAC-gamma serine/threonine-protein kinase (Homo sapiens) (Q9Y243 whole entry): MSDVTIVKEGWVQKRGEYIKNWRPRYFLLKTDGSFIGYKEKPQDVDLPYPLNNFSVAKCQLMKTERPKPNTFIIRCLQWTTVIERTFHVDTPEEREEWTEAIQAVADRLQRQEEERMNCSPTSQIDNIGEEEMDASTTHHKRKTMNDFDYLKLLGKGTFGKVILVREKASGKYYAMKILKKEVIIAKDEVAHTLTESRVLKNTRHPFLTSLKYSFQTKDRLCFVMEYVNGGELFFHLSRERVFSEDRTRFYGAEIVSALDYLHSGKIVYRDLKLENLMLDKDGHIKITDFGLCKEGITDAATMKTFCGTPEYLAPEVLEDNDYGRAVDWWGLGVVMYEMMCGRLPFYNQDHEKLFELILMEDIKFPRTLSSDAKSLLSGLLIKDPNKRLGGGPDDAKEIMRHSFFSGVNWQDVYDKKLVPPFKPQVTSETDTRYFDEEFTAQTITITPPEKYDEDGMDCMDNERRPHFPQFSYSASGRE

Take `CCn1c(-c2nonc2N)nc2ccccc21`: the inhibition worked out at 1.46% in assay [1]; 2.48% in assay [2]; 0.69% in [3]; 2.24% in assay [4]; 0.81% in [5]; 3.67% in assay [6]. Besides, the inhibition in assay [7] is 1.21%; in assay [8], -3.25%; in assay [9] it was 1.89%; in assay [10], -9.67%.
Take `CCn1c(-c2nonc2N)nc2c(C#CC(C)(C)O)ncc(OC3CCNCC3)c21`: the inhibition in assay [1] was 70.1%; in assay [2] it was 92.8%; in assay [3] it was 85.2%; in assay [4], 95.5%; in assay [5], 74.7%; in [6], 94.2%. Also, the inhibition amounted to 4.09% in [7], 7.13% in assay [8], 7.74% in [9] and 17% in assay [10].
Take `COc1ccc2c(-c3ccnc(Nc4cccc(OC(F)(F)F)c4)n3)cnn2n1`: the inhibition in assay [1] was 0.95%; in [2], 0.97%; in assay [3] it was 2.41%; in assay [4] it was 1.51%; in assay [5] it was 1.3%; in assay [6], 1.57%. Besides, the inhibition came out at 4.64% in [7], 5.84% in [8], 5.16% in assay [9] and 4.9% in assay [10].
As to `c1ccc(COc2ccc(Nc3ncnc4ccc(-c5ccco5)cc34)cc2)cc1`, the inhibition in assay [1] was 0.02%; in assay [2] it was 0.01%; in assay [3], -0.87%; in [4], 0.43%; in assay [5] it was 0.39%; in assay [6] it was 2.23%. For the same compound, the inhibition was -0.04% in [7], 4.75% in assay [8], 5.57% in assay [9] and 5.11% in assay [10].
Regarding `CS(=O)(=O)CCNCc1ccc(-c2ccc3ncnc(Nc4ccc(OCc5ccccc5)c(C(F)(F)F)c4)c3c2)o1`, the inhibition in assay [1] worked out at 1.54%; in assay [2], 1.3%; in assay [3] it was 1.35%; in [4] it was 2.2%; in [5], 0.3%; in assay [6], 3.04%. The inhibition in assay [7] was -0.85%; in assay [8], 1.09%; in assay [9], 10.8%; in assay [10] it was 3.42%.
`COc1cccc(-n2ncc3c(N/N=C/c4ccc(F)cc4)ncnc32)c1`: the inhibition in assay [1] came to 0.98%; in assay [2] it was 0.49%; in assay [3], 2%; in [4], 1.56%; in [5], 1.42%; in assay [6], 0.92%. Also, the inhibition in assay [7] was determined as 5.53%; in [8] it was 7.7%; in assay [9], 3.44%; in assay [10] it was 19.5%.
Consider `CCn1c(-c2nonc2N)nc2cnc(Oc3cccc(NC(=O)c4ccc(N(C)C)cc4)c3)cc21`, for which the inhibition in [1] worked out at 0.51%; in [2], 7.63%; in [3], 0.71%; in assay [4] it was 8.4%; in assay [5], 1.82%; in [6], 10.2%. Besides, the inhibition in [7] came to 0.82%; in [8], 2.85%; in [9], 2.74%; in [10] it was 4.11%.
`Cc1cccc(Nc2ncc(-c3ccccc3)o2)c1`: the inhibition turned out to be 2.47% in assay [1]; 3.09% in [2]; 2.46% in [3]; 2.97% in [4]; 2.2% in [5]; 5.22% in assay [6]. The inhibition turned out to be 5.33% in assay [7], 4.72% in [8], 4.29% in assay [9] and 3.7% in assay [10].
As to `COc1cc(/C=N/Nc2ncnc3[nH]ncc23)ccc1O`, the inhibition in assay [1] was 0.87%; in assay [2] it was 0.81%; in assay [3], 1.01%; in [4], 0.76%; in assay [5], 1.65%; in [6], 0.92%. Moreover, the inhibition in [7] came to 4.89%; in assay [8] it was 5.42%; in assay [9], 2.24%; in assay [10] it was 5.07%.
In the case of `COc1cccc(-c2c[nH]c3c(N/N=C/c4ccncc4)ncnc23)c1`, the inhibition in assay [1] is 1.29%; in [2] it was 0.32%; in assay [3], 1.22%; in [4], -0.06%; in [5], 1.48%; in assay [6] it was -0.22%. For the same compound, the inhibition in assay [7] was -1.66%; in assay [8] it was -7.11%; in [9], 0.28%; in [10], -6.92%.
As to `O=C(Nc1n[nH]c2cc(-c3ccc(F)cc3)ccc12)C1CC1`, the inhibition in assay [1] amounted to 0.61%; in [2], 1.36%; in [3] it was 1.62%; in [4], 1.6%; in assay [5], 0.49%; in assay [6], 1.05%. Also, the inhibition stood at 1.59% in assay [7], 1.04% in assay [8], 4.1% in assay [9] and 7.25% in [10].
Consider `CC(=O)NCc1cccc(C#Cc2cncnc2Nc2ccc(OCc3cccc(F)c3)c(Cl)c2)c1`, for which the inhibition in assay [1] is -0.84%; in assay [2], -1.16%; in assay [3], -0.39%; in assay [4], 0.71%; in [5], 0.73%; in assay [6], 0.47%. In addition, the inhibition in assay [7] is 1.84%; in [8], 3.06%; in [9] it was -1.42%; in [10], 7.96%.
For `Fc1ccc(-c2nn3ccccc3c2-c2ccncc2)cc1`, the inhibition worked out at 0.06% in assay [1]; 1.28% in assay [2]; 0.35% in [3]; 1.43% in assay [4]; 1.01% in [5]; 4.38% in [6]. Further, the inhibition in assay [7] is 0.75%; in assay [8], -0.76%; in assay [9], 0.65%; in assay [10], 3.13%.
Regarding `Clc1ccc(-c2nn3ncccc3c2-c2ccnc(Nc3ccccc3)n2)cc1`, the inhibition in assay [1] was 0.13%; in assay [2], 0.62%; in [3] it was 0.64%; in [4] it was 1.15%; in assay [5], 1.22%; in assay [6] it was -0.89%. The inhibition in assay [7] is 2.85%; in [8], 1.72%; in assay [9], 3.88%; in [10], -1.87%.
On to `COC(=O)c1sc(-n2cnc3cc(OC)c(OC)cc32)cc1OCc1ccccc1C(F)(F)F`, for which the inhibition in assay [1] was 0.87%; in assay [2] it was 0.62%; in assay [3], 2.35%; in assay [4] it was 1.5%; in [5], -0.55%; in assay [6], 1.41%. Further, the inhibition in [7] was -0.86%; in [8] it was 1.16%; in [9], 2.73%; in assay [10] it was 7.64%.
With `CCn1c(-c2nonc2N)nc2c(C#CC(C)(C)O)nc(OC[C@H](N)c3ccccc3)cc21`, the inhibition in assay [1] was found to be 64.2%; in [2] it was 90.4%; in [3], 75.3%; in assay [4], 92%; in assay [5], 66.8%; in assay [6], 91.7%. In addition, the inhibition stood at 2.82% in assay [7], 5.48% in assay [8], 2.77% in assay [9] and 15% in assay [10].
Regarding `CNC(=O)c1cncc(/C=C/c2ccccc2Cl)c1`, the inhibition was 0.07% in [1]; 1.96% in [2]; 0.21% in [3]; 0.07% in [4]; -0.57% in [5]; 0.32% in [6]. The inhibition was 1.74% in assay [7], 10.9% in assay [8], 2.3% in assay [9] and 10.8% in assay [10].

In general, inhibition refers to the relative decrease from the control value, in per cent.
